Source: PubChem
BoNT F protease: inhibitors of Botulinum neurotoxin F light chain protease; Multiplex microsphere protease cleavage assay, flow cytometry; inhibition, % at 10 µM; 360,000 tested, 0.22% active; AID 588497; in the data active means inhibition above about 35%, passing the limit was not always enough; inconclusive means no clear call, values can overlap the other calls; further: plate controls were buffer without enzyme for full effect and enzyme alone for no effect
BoNT-A LC inh2: inhibitors of Botulinum neurotoxin A light chain protease; multiplex microsphere protease substrate cleavage, flow cytometry; inhibition, % at 10 µM; 360,000 tested, 0.17% active; AID 588499; further: plate controls were buffer without enzyme for full effect and enzyme alone for no effect
Bead autofluor: flagged as autofluorescent in microsphere protease counterscreen; compound autofluorescence counterscreen, microsphere flow cytometry; active compounds read high; AID 624483; fluorescence intensity (no concentration beside the values); 360,000 tested, 3.1% active; in the data active means fluorescence intensity above about 16000; inconclusive means no clear call, values can overlap the other calls
VHR inh abs: DUSP3 (human) phosphatase inhibition. 290,000 tested, 0.52% active. recombinant VHR phosphatase, pNPP absorbance. inhibition, % at 13.3 µM. P51452. AID 1654; in the data active means inhibition above about 50%
Target sequence (P51452 whole entry, looked up): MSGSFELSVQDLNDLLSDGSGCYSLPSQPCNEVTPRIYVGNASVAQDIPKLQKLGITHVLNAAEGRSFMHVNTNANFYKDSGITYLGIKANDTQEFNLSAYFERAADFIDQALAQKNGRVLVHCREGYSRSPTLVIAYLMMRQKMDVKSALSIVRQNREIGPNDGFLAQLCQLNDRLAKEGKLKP
MazF activator: increases E. coli MazEF RNase cleavage of RNA; FAM/BHQ RNA-DNA oligo cleavage fluorescence, 5 h; activation, % at 20 µM; 350,000 tested, 0.32% active; in the data active means activation above about 50%
Target sequence (P0AE70 whole entry, looked up): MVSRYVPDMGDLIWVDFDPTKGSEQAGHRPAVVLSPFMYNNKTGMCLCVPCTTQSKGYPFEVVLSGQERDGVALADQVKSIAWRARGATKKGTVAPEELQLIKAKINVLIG
Anthrax LF inh2: anthrax lethal factor protease inhibition; 360,000 tested, 0.12% active; inhibition, % at 10 µM; AID 588501; multiplex microsphere protease cleavage assay, LF; further: plate controls were buffer without enzyme for full effect and enzyme alone for no effect
Numbers without * were called inactive. The list is not random: actives were taken first. Their share in the collection is about 4%. Unless noted, no stated cut-off is given here; in the data, active means inhibition above about 30%; inconclusive means no clear call, values can overlap the other calls; inactive means below that.

`CC(C)C1C(=O)N(Cc2cn(CCC3OCCO3)nn2)CCS(=O)(=O)N1Cc1ccc(-c2ccc(F)nc2)cc1` (stereo not given) gave BoNT F protease -8, BoNT-A LC inh2 -1, Bead autofluor 3727, MazF activator 5 and Anthrax LF inh2 -5.
`CC(=O)c1sc2nc(-c3cccs3)cc(C(F)(F)F)c2c1N` gave BoNT F protease 11, BoNT-A LC inh2 16, Bead autofluor 4089, VHR inh abs 3, MazF activator 242* and Anthrax LF inh2 13.
Screening S=C(NCc1ccccc1)NCc1ccccc1Cl returned BoNT F protease -2, BoNT-A LC inh2 3, Bead autofluor inconclusive, VHR inh abs 7, MazF activator 0 and Anthrax LF inh2 -3.
COc1ccc(/C=C/C(=O)NC(=S)NN2CCCCC2c2cccnc2)cc1OC (stereo not given) was read as BoNT F protease -2, BoNT-A LC inh2 0, Bead autofluor 2523, VHR inh abs 12, MazF activator 4 and Anthrax LF inh2 -2.
For Cc1ccc(S(=O)(=O)N2CCCC(CCC(=O)NCc3ccccc3F)C2)s1 (stereo not given) the results were BoNT F protease -3, BoNT-A LC inh2 -1, Bead autofluor 4129, VHR inh abs 34, MazF activator 6 and Anthrax LF inh2 0.
`CCCCOc1ccc(C(=O)Nn2cnnc2)cc1` gave BoNT F protease 0, BoNT-A LC inh2 inconclusive, Bead autofluor 23869*, VHR inh abs 29, MazF activator 9 and Anthrax LF inh2 -5.
`CSc1ccccc1NC(=O)C1C2CCC(C2)C1C(=O)O` (stereo not given) gave BoNT F protease -4, BoNT-A LC inh2 1, Bead autofluor 4772, VHR inh abs 52*, MazF activator 1 and Anthrax LF inh2 -2.
Screening CN1CCN(S(=O)(=O)c2ccc(NC(=O)c3cccs3)cc2)CC1 returned BoNT F protease 6, BoNT-A LC inh2 0, Bead autofluor 3269, VHR inh abs 11, MazF activator 7 and Anthrax LF inh2 4.
Screening O=C(Nc1ccc(F)cc1)C1CCN(c2nnnn2-c2ccccc2)CC1 returned BoNT F protease 1, BoNT-A LC inh2 inconclusive, Bead autofluor 19751*, VHR inh abs -2, MazF activator -4 and Anthrax LF inh2 2.
`COc1ccc(-c2nc(C#N)c(NCc3ccccc3Cl)o2)cc1` gave BoNT F protease 4, BoNT-A LC inh2 inconclusive, Bead autofluor 20055*, VHR inh abs 7, MazF activator -11 and Anthrax LF inh2 0.
CN1CCc2c(c(N3CCCCC3)nc3n[nH]c(N)c23)C1 was read as BoNT F protease -3, BoNT-A LC inh2 inconclusive, Bead autofluor 20525*, VHR inh abs 5, MazF activator -6 and Anthrax LF inh2 -1.
CC(C)(C)NC(=S)Nc1ccc(Nc2ccccc2)cc1 was read as BoNT F protease -10, BoNT-A LC inh2 -1, Bead autofluor 9593, VHR inh abs 53*, MazF activator 1 and Anthrax LF inh2 -22.
For Cc1cc(-c2nnc(CCC(=O)NC(Cc3ccccc3)c3ccccc3)o2)no1 (stereo not given) the results were BoNT F protease -2, BoNT-A LC inh2 1, Bead autofluor 4013, VHR inh abs 8, MazF activator 3 and Anthrax LF inh2 0.
COc1cc2c(C(=O)N3CCN(C)CC3)c(C)oc2cc1Br was read as BoNT F protease 0, BoNT-A LC inh2 0, Bead autofluor 19992*, VHR inh abs 13, MazF activator -2 and Anthrax LF inh2 0.
CCCS(=O)(=O)N1CCN(CC2CC=CCC2)CC1 (stereo not given) was read as BoNT F protease inconclusive, BoNT-A LC inh2 inconclusive, Bead autofluor inconclusive, VHR inh abs 25, MazF activator 8 and Anthrax LF inh2 inconclusive.
Screening OC(COc1cccc(OCC(O)CN2CCOCC2)c1)CN1CCOCC1 (stereo not given) returned BoNT F protease -16, BoNT-A LC inh2 0, Bead autofluor 4838, VHR inh abs -23, MazF activator 5 and Anthrax LF inh2 -8.
Screening Cc1ccc(C)c(S(=O)(=O)N2CCN(C(=O)c3ccc4ccccc4n3)CC2)c1 returned BoNT F protease -4, BoNT-A LC inh2 -2, Bead autofluor 5724, MazF activator -5 and Anthrax LF inh2 -7.
Screening CC(=O)c1c(C)[nH]c(C(=O)Nc2cccnc2)c1C returned BoNT F protease -2, BoNT-A LC inh2 inconclusive, Bead autofluor 19908*, VHR inh abs 14, MazF activator -5 and Anthrax LF inh2 -9.
`O=C(CCN1CCN(CCO)CC1)Nc1ccc(OCc2ccccc2)cc1` gave BoNT F protease 2, BoNT-A LC inh2 2, Bead autofluor 19226*, VHR inh abs 39, MazF activator 1 and Anthrax LF inh2 3.
O=C(Nc1ncc2c(n1)-c1ccccc1OC2)c1ccc(F)cc1 was read as BoNT F protease -1, BoNT-A LC inh2 -1, Bead autofluor 3958, VHR inh abs 35, MazF activator 4 and Anthrax LF inh2 -7.
For CCn1c(SCc2nc3ccccc3[nH]2)nnc1-c1ccc(OC)cc1 the results were BoNT F protease -3, BoNT-A LC inh2 -3, Bead autofluor 23993*, VHR inh abs 21, MazF activator 0 and Anthrax LF inh2 0.
Screening CCC1Oc2ccc(C)cc2N(CC(=O)NCc2cccc(OC)c2)C1=O (stereo not given) returned BoNT F protease -8, BoNT-A LC inh2 -4, Bead autofluor 17853*, VHR inh abs 35, MazF activator 2 and Anthrax LF inh2 -1.
Screening CNC(=O)CN(C)S(=O)(=O)c1ccc(F)cc1 returned BoNT F protease 2, BoNT-A LC inh2 inconclusive, Bead autofluor 23131*, VHR inh abs 9, MazF activator 0 and Anthrax LF inh2 -1.
For O=C(NN=Cc1ccccc1Cl)c1ccc(-n2cnnn2)cc1 the results were BoNT F protease -14, BoNT-A LC inh2 -9, Bead autofluor inconclusive, MazF activator 8 and Anthrax LF inh2 -2.
`CNn1cnc2ccsc2c1=O` gave BoNT F protease inconclusive, BoNT-A LC inh2 inconclusive, Bead autofluor 3556, VHR inh abs -19, MazF activator -4 and Anthrax LF inh2 -19.
For COc1cccc(-c2nnc3n2N=C(C(C)(C)C)CS3)c1 the results were BoNT F protease -2, BoNT-A LC inh2 0, Bead autofluor 23357*, VHR inh abs 23, MazF activator 8 and Anthrax LF inh2 2.
Cc1cc(=O)oc(C)c1C(=O)NCCNC(=O)c1c(C)cc(=O)oc1C was read as BoNT F protease 1, BoNT-A LC inh2 0, Bead autofluor 2859, VHR inh abs -8, MazF activator 15 and Anthrax LF inh2 -2.
CCN(CC)CCNC(=O)c1c(O)c2cc(OC)c(OC)cc2[nH]c1=O was read as BoNT F protease 8, BoNT-A LC inh2 -2, Bead autofluor 3609, VHR inh abs 22, MazF activator 12 and Anthrax LF inh2 -2.
